RXFP1 antagonist: blocks the human relaxin receptor RXFP1; AID 1259400; 350,000 tested, 0.59% active; activity change, negative = inhibition, % at 57.5 µM; HEK293-RXFP1, relaxin-stimulated cAMP HTRF, 30 min; active compounds read low;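 active = activity change of -60% or lower, but not beyond a set lower limit; inconclusive = change between -60% and -40%, or beyond the set limit; inactive = change above -40%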; also: % is scaled to controls: 0 for no effect and ±100 for the full control effect
gsp antagonist: gsp mutant antagonism; gsp-mutant cells, cAMP HTRF, 30 min; AID 624288; 340,000 tested, 0.4% active; Potency, µM (series often up to 76.9 µM), without a hit: at the highest dose activity change, negative = inhibition, usual class: inhibitors; calls by dose curve; cell line not stated here;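 also: intracellular cAMP measured with PDE inhibitor Ro 20-1724 present during compound exposure; potency is read from the fitted curve at half-maximal effect; % is scaled to controls: 0 for no effect and ±100 for the full control effect; nearly all actives have a fitted effect of over 65% in size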
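HTRF cAMP measurement after 30 min RT detection following 30 min, 37C compound treatment alongside […] (added as 300 uM solution) in G418-selected cells seeded at 2000/well and grown 16–24 h.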
RXFP1 agonist: activates the human relaxin receptor RXFP1 | Potency, µM (titrated, usually from 57.5 µM), without a hit: at the top dose activation, usual class: activators | 370,000 tested, 0.3% active | Q9HBX9 | HEK293T-RXFP1 cAMP TR-FRET, 30 min; response scale: percent of porcine relaxin response, buffer zero | AID 2676; active = well fitted activation curve with a large enough effect; inconclusive = small, poorly fitted or top-dose-only effect; also: potency is read from the fitted curve at half-maximal effect; % is scaled to controls: 0 for no effect and ±100 for the full control effect; nearly all actives have a fitted effect of over 60% in size
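Agonist response is measured as cAMP accumulation in an RXFP1-transfected HEK293T line under PDE4 inhibition. Values are scaled between buffer-only and 29 nM porcine relaxin, and EC50s come from standard Hill equation fits.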
ClpP mod: qHTS Assay for Activators of ClpP. purified B. subtilis ClpP, FRET peptide cleavage, 20 min. Potency, µM (series often up to 57.5 µM), inactives show top-dose activity change, negative = active. 340,000 tested, 1.9% active. AID 651965, 2013; active = well fitted falling curve with a large enough effect; inconclusive = small, poorly fitted or top-dose-only effect; inactive = no such curve, though single readings can be large or run the other way; also: potency is read from the fitted curve at half-maximal effect; the source files actives as falling curves though it sought activators and does not explain the sign; nearly all actives have a fitted effect of over 65% in size
Target sequence (P80244 whole entry, looked up): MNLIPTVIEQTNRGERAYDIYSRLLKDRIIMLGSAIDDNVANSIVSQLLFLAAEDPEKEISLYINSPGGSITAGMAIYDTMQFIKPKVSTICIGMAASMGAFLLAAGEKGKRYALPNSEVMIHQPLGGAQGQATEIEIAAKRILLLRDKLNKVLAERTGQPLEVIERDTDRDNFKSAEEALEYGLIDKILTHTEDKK
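Purified B. subtilis ClpP, 10 microg/mL final in Tris/HCl pH8 with KCl, BSA, glycerol and Tween-20, cleaved an Abz/nitrotyrosine-quenched decapeptide. Fluorescence (ex 320, em 430) was read at 0 and 20 min at room temperature. Delta was normalized to 5.8 microM ADEP and DMSO/no-enzyme controls.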
pAkt inh: blocks phosphorylation of Akt. Neuro2A IGF-stimulated pAkt S473 HTRF, 20 min; active compounds read low. activity change, % for hits at 50 µM. 360,000 tested, 0.32% active; in the data active = activity change below about -80%; inconclusive = mostly about -51% to -80%; also: % is scaled to controls: 0 for no effect and ±100 for the full control effect
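Single-point screen (50 µM final compound) in Neuro2A cells stimulated 20 min with 6 nM IGF at 37 deg C. After lysis, Ser473-phosphorylated Akt read by HTRF (ex 330 nm, em 615/665 nm) as the 665/615 ratio.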
gsp ag: activates gsp, the McCune-Albright syndrome mutation. gsp mutant cells, cAMP HTRF, 30 min. Potency, µM (series often up to 76.9 µM), for inactives: at the top dose activation (cAMP increase), usual class: activators. 340,000 tested, 0.13% active. AID 624287; active = well fitted activation curve with a large enough effect; inconclusive = small, poorly fitted or top-dose-only effect, or another doubt; inactive = no such curve, though single readings can be large or run the other way; cell line not stated here;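 also: phosphodiesterase inhibitor Ro 20-1724 added with compounds to block cAMP breakdown; potency is read from the fitted curve at half-maximal effect; nearly all actives have a fitted effect of over 60% in size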
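Cells in DMEM/10% FBS with G418 were pretreated with compounds in DMSO plus […] (300 uM stock) for 30 min at 37C. cAMP was measured by HTRF (cAMP-d2 plus anti-cAMP antibody-K) after 30 min at room temperature.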
Active calls of the source: *; i = inactive; ? = inconclusive; · = no result given; [ ] = remark or other dose. This is a sample that favours compounds with a hit; in the whole collection about 2.7% have one here.

SMILES | RXFP1 antagonist | gsp antagonist | RXFP1 agonist | ClpP mod | pAkt inh | gsp ag
CC(C)c1ccc(NC(=O)C2CCCN(S(=O)(=O)c3ccc4[nH]c(=O)ccc4c3)C2)cc1 (configuration not stated) | 7 | · | 18% | -2% | · | ·
COc1ccc2cc(CN(CC3CCCO3)S(=O)(=O)c3ccc(C(C)=O)cc3)c(=O)[nH]c2c1 (configuration not stated) | -22 | -7% | -3% | -14% | i | -26%
CCN(CC(=O)NCc1ccc(Cl)cc1)C(=O)CSc1ccc(Br)cc1 | -39 | 40µM* | 4% | 0% | i | 19%
CCCOc1ccc(-c2nnc(-c3ccncc3)o2)cc1 | 2 | 9% | 8% | ? | i | -2%
CCc1ccc2occ(CC(=O)Nc3c(C(=O)Nc4ccc(Cl)cc4)oc4ccccc34)c2c1 | -14 | · | -1% | 16µM* | · | ·
COc1ccc(C(=O)Nc2ccc(-c3nc4cc(C)ccc4o3)c(O)c2)cc1 | 4 | · | 3% | -2% | · | ·
O=C(CS(=O)(=O)c1ccc(Cl)cc1)Nc1nccs1 | 3 | · | · | -6% | i | -19%
CCOc1ccc(-n2ccnc(SCC(=O)NCc3cccc(OC)c3)c2=O)cc1 | -17 | 3% | 4% | -11% | i | 10µM*
Cn1c(=O)c2nc(-c3ccccc3)oc2c2ccccc21 | -11 | -16% | -3% | 11µM* | i | -6%
O=C(Cn1c(-c2cccs2)cc2ccccc21)NCCCN1CCN(c2cccc(Cl)c2)CC1 | -13 | · | 3% | 25µM* | · | ·
Cc1ccc2nc(-c3ccc(C)c(NC(=O)COc4ccc(Cl)cc4)c3)oc2c1 | · | · | · | 4% | · | ·
O=C(Nc1cccc2ccccc12)N1CCc2ccccc2C1 | 10 | -8% | -3% | ? | i | 1%
Cc1ccc(NC(=O)Nc2ccc(F)cc2)cc1Cl | -1 | -12% | 0% | · | i | -20%
CCc1nnc(SCc2nc(-c3ccc(OC)cc3)oc2C)c2cc3sccc3n12 | 20 | · | 20% | ? | · | ·
CCOC(=O)N1CCN(C(=O)CSc2ccc3nnc(-c4cccnc4)n3n2)CC1 | -1 | -7% | 14µM* | · | i | ?
COC(=O)c1cccc(NC(=O)c2cnn(C)c2)c1 | -7 | 0% | · | · | i | 21%
CC1Cn2c(C(=O)NCCc3ccc(Cl)cc3)cc3cccc(c32)S1 (configuration not stated) | ? | · | 1% | 32µM* | · | ·
O=C(CSc1nnc2[nH]c(=O)cc(-c3ccccc3)n12)Nc1cc(C(F)(F)F)ccc1Cl | -1 | · | 5% | ? | · | ·
Cc1cc(O)c(C(=O)Cc2csc(C)n2)c(O)c1 | -3 | 6% | 1% | 0% | i | -22%
CCOc1cc(/C=C(\C#N)C(=O)Nc2cccc(C(=O)O)c2)cc(Br)c1OC(=O)c1ccc(OC)cc1 | -89* | -12% | -3% | · | i | 10%
COc1ccc(-n2c(-c3ccco3)nc3c(cnn3-c3ccc(C)cc3)c2=O)cc1 | -5 | ? | 0% | ? | i | ?
COc1ccc(OC)c(/C=N/NC(=O)CNC(=O)c2cccc3ccccc23)c1 | -3 | 4% | 1% | 18µM* | i | ?
CCN(CC(=O)NCc1ccc(F)cc1)Cc1nc2cc(Cl)ccc2c(=O)[nH]1 | -1 | -2% | 1% | 7.1µM* | i | 26%
COc1ccccc1NC(=O)C1CCN(S(=O)(=O)c2cn(C)cn2)CC1 | 9 | · | -1% | -3% | · | ·
O=C(NC(Nc1ncc(S(=O)(=O)c2ccc([N+](=O)[O-])cc2)s1)(C(F)(F)F)C(F)(F)F)c1ccc(Cl)cc1 | -36 | 35µM* | -3% | 0% | i | 4%[15.4 µM]
Nc1ccc(Br)c2cccnc12 | -65* | -16% | 2% | -1% | i | -12%[15.4 µM]
CC(Oc1ccccc1)C(=O)N1CCC2(CC1)CC(=O)c1ccccc1O2 (configuration not stated) | 6 | -17% | 1% | 25µM* | i | -55%
CC(C)C[C@H]1CN(CCCC[C@@H]2CNC(=O)C(=O)N2CC2CCCCC2)C(=O)C(=O)N1CCc1ccccc1 | · | · | · | 1% | i | ·
